PubChem BioAssay AID1745856 (National Center for Advancing Translational Sciences (NCATS), 2022)
The whole screen tested about 120,000 compounds, of which about 270 (0.23%) were called active. Not shown: some 5% with an inconclusive outcome. The call rests on the fitted dose curve. The list comes from a sample in which actives are over-represented; it also holds similar structures and randomly drawn compounds.

Assay: Primary qHTS Assay for Foot and Mouth Disease Virus Antivirals against NCGC Sytravon and CBC Compound Libraries: Firefly Luciferase Signal; further: nearly all actives have a fitted effect of over 60% in size
Details: FMDV antiviral cell assay; series mostly up to 57.5 µM; activity change, negative = inhibition: at the top concentration
On the % scale 0 is the no-effect control and ±100 the full control effect; potency means the concentration at half of the fitted maximal effect.

Compound | activity change, negative = inhibition | Potency
Cc1ccsc1CNC(=O)CCc1ccc(F)c(F)c1 | 58.8% (inactive) | –
NC(=O)Cn1nc(-c2cccc([N+](=O)[O-])c2)c2ccccc2c1=O | -7.8% (inactive) | –
CCOC(=O)CSCc1cccc(Cl)c1 | 13.3% (inactive) | –
CCOc1ccc(OCC(=O)NCCc2c[nH]c3ccccc23)cc1 | 19.4% (inactive) | –
COCCN(CCOC)C(=O)Cc1n[nH]c(=O)c2ccccc12 | 2.66% (inactive) | –
CC1CCC(=NNC(=S)NC2CCCCC2)CC1 (centres undefined) | 37.9% (inactive) | –
Nc1nccnc1C(=O)Nc1cccc(NC(=O)c2ccncc2)c1 | 8.94% (inactive) | –
CCC(C)n1cc(/C=C2\NC(=O)N(CC)C2=O)c2ccccc21 (centres undefined) | -13.7% (inactive) | –
CCN(C(=O)CSc1nc(-c2ccccc2Cl)nc2cc(=O)[nH]n12)c1ccccc1 | 42.8% (inactive) | –
O=C(O)c1c(F)c(F)c(F)c(F)c1-c1ccccc1 | -7.11% (inactive) | –
COc1cc(NC(=O)Cn2c3c(c(=O)n2-c2ccccc2)Cc2cc(Cl)ccc2O3)cc(OC)c1 | 81.6% (inactive) | –
O=C(NCc1coc(-c2cccs2)n1)c1ccc(C(F)(F)F)cc1 | 39.9% (inactive) | –
O=C(c1cccs1)c1cn(CCOc2ccc(Cl)cc2)c2ccccc12 | 4.11% (inactive) | –
CCOCCn1c(NCCCOC)nc2c1c(=O)[nH]c(=O)n2C | 82.8% (inactive) | –
O=C(NC1CC1)C(Sc1c(Cl)cccc1Cl)c1ccccc1 (centres undefined) | 21.7% (inactive) | –
O=C(NCc1ccc(F)cc1)c1cc(S(=O)(=O)C2CCS(=O)(=O)C2)ccc1F (centres undefined) | 17.7% (inactive) | –
CC(Sc1nc2ccccc2n1C)C(=O)NCc1ccc2c(c1)OCO2 (centres undefined) | 13% (inactive) | –
COc1ccc(C(=O)COC(=O)Cc2c(Cl)cccc2Cl)c(OC)c1 | 11.5% (inactive) | –
COc1ccc(/C=C2\CCc3ccccc3C2=O)cc1Br | 203% (inactive) | –
CCN(CC)C(=O)Oc1ccc2c(C)c(-c3ccccc3)c(=O)oc2c1 | 0% (inactive) | –

Compound | activity change, negative = inhibition | Potency
C[C@H](NC(=O)C(c1ccccc1)c1ccccc1)C(=O)O | 12.3% (inactive) | –
COc1cc(NC(=O)C2CCCN2C(=O)C23CC4CC(CC(C4)C2)C3)c(OC)cc1Cl (centres undefined) | -13.5% (inactive) | –
COc1ccc2c(C)c(CC(=O)Nc3nnc(C(C)C)s3)c(=O)oc2c1OC | 14.8% (inactive) | –
CC(C)C(C#CC(O)(c1ccccc1)c1ccccc1)N(C)C (centres undefined) | 0.778% (inactive) | –
COc1ccc(-c2noc(-c3cccc(OCC(=O)N4CCCC4)c3)n2)cc1 | 161% (inactive) | –
Cc1ccccc1NC(=O)Cn1cc(C(=O)c2cccs2)c2ccccc21 | 7.93% (inactive) | –
COCCCNC(=O)Cc1c(C)c2ccc(OC(C)=O)c(OC(C)=O)c2oc1=O | 36% (inactive) | –
O=C(CSc1nc2ncccc2c(=O)n1-c1ccccc1)NC(=O)NC1CC1 | -8.22% (inactive) | –
CC1CCC(NC(=O)c2ccccc2SCC#N)CC1 (centres undefined) | 0% (inactive) | –
O=C1CC(c2cccc(Br)c2)c2c(n3c(nc4ccccc43)[nH]c2=O)N1 (centres undefined) | -10.9% (inactive) | –
CCCNC(=O)NCc1nc(-c2ccc(OC)cc2)oc1C | 79.5% (inactive) | –
Cc1ccc(C)c(COC(=O)c2ccc3c(c2)NC(=O)CS3)c1 | 9.18% (inactive) | –
Cc1ccccc1C(C)N (centres undefined) | -5.82% (inactive) | –
O=S(=O)(c1ccc(Sc2nnnn2C2CCCC2)nc1)N1CCOCC1 | -10.7% (inactive) | –
CCCCCNC(=O)CCc1c[nH]c2ccccc12 | 1.13% (inactive) | –
Cc1nc2ccc(C)c(C)c2s1 | 1.16% (inactive) | –
COc1ccc(-c2csc3c2NC(=O)CC3c2ccc(OCC(N)=O)c(OC)c2)cc1 (centres undefined) | – | 3.98 µM (active)
O=c1[nH]c(=O)n(CCc2ccccc2)c2nccc(-c3ccc(Cl)cc3)c12 | -0.9% (inactive) | –
Cc1cccc(-c2nc3cc(NC(=O)CC(C)C)ccc3o2)c1 | 120% (inactive) | –
